High-throughput results (PubChem)
3T3 cytotox: cytotoxic compounds in NIH 3T3 cells. NIH 3T3 viability, CellTiter-Glo ATP luminescence, 48-72 h. Potency, µM (titrated, usually from 96.7 µM), most hits filed as inhibitors. 4.3% of 94,000 active. AID 1345082; also: nearly all actives have a fitted effect of over 55% in size
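Cells were seeded at 400 per well, treated with pin-transferred compound, and kept 48 or 72 hr at 37 °C before CellTiter-Glo addition and luminescence imaging of cellular ATP.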
HEK cytotox: cytotoxic compounds in HEK 293 cells | Potency, µM (doses to about 115 µM), actives largely listed as inhibitors | HEK 293 viability, ATP luminescence (CellTiter-Glo), 48-72 h | AID 1345083 | 6.6% of 94,000 active; also: nearly all actives have a fitted effect of over 60% in size
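CellTiter-Glo luminescence (cellular ATP) was read after 48 or 72 hr of compound exposure at 37 degree Celsius. Cells were HEK 293 plated at 250 cells/well.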
NPR1 antag: blocks ANP-stimulated signaling of human Npr1 receptor; P16066; HEK293 hNpr1 GloSensor cGMP, ANP-stimulated luminescence; Potency, µM (top dose mostly 46.3 µM), most hits filed as inhibitors; 1.6% of 76,000 active; AID 1347048; calls by dose curve; also: nearly all actives have a fitted effect of over 60% in size
Target sequence (P16066 whole entry, looked up): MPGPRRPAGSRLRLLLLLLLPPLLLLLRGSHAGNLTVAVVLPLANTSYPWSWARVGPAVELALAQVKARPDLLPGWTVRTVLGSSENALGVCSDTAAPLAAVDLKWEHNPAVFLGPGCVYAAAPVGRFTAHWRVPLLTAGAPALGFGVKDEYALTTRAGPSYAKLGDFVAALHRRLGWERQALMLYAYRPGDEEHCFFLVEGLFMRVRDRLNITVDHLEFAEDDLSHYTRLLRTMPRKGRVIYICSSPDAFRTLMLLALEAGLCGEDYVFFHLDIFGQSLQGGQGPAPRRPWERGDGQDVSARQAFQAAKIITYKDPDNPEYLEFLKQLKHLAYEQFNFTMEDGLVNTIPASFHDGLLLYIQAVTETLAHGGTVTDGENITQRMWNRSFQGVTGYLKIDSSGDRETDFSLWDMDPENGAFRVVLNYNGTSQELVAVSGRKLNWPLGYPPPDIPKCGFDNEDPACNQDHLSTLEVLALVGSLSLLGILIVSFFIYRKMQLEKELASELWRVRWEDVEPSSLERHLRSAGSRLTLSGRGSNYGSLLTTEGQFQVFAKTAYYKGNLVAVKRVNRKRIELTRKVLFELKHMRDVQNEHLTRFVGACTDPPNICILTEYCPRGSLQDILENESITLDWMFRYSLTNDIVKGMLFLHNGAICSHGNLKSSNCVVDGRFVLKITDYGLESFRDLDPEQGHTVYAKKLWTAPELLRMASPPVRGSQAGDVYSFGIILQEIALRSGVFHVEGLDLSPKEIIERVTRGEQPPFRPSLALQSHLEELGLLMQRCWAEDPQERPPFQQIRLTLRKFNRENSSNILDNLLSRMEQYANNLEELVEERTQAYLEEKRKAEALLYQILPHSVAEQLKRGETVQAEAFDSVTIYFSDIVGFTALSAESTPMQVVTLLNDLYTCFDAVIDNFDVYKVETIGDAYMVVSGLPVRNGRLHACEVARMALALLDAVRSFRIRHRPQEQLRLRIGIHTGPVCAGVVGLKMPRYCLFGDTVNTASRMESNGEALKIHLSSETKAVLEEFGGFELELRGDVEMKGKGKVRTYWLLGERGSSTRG
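Compound pre-incubated 30 min at room temperature on GloSensor-loaded HEK293 cells stably carrying hNpr1 and the pGS-40F cGMP biosensor. Stimulation uses hNppA at 0.1 nM final; luminescence is taken at baseline and 20 min post-agonist.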
Luciferase inh: inhibitors of firefly (Photinus pyralis) luciferase; P08659; purified P. pyralis luciferase, luminescence, biochemical; Potency, µM (highest dose often 115 µM), most hits filed as inhibitors; 2.5% of 76,000 active; AID 1347043; also: nearly all actives have a fitted effect of over 65% in size
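Luminescence read by CCD imaging after purified firefly luciferase (10nM final) was added to substrate buffer holding 10uM D-luciferin and 10uM ATP, pH 7.5, pre-dosed with compound.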
Large screens that a line does not name were inactive; ! = not confirmed by another sample. Sampled rows, rich in hits. Any-hit rate of the full collection: about 11%. Unless noted, calls follow the shape of the dose curve; as a rule, active = well fitted curve in the direction sought with a large enough effect; inconclusive = small, poorly fitted or top-dose-only effect, or another doubt; inactive = no such curve, though single readings can be large; an effect the other way counts as inactive or inconclusive.

COc1ccc(-c2cc(N3CCCC(NC(=O)c4ccccc4Br)C3)n[nH]2)cc1 (stereo not given)	3T3 cytotox inconclusive, HEK cytotox inconclusive, Luciferase inh inconclusive
Cc1ccc(-c2ccc(CCC(=O)N[C@@H]3CCOC[C@H]3OCC(=O)O)o2)cc1	Luciferase inh 25µM
O=C(C1CC1)N1CCc2nc(-c3ccccc3)nc(-c3ccc(Cl)cc3)c2C1	none
COCc1ccc2c(c1)c(OC(C)(C)C(=O)NCc1ccncc1)nn2Cc1ccccc1	3T3 cytotox 28.2µM
COc1ccccc1-c1cc(C(=O)NCCc2ccc(F)cc2)nn2cccc12	3T3 cytotox inconclusive, HEK cytotox 35µM (no result: NPR1 antag, Luciferase inh)
CCCNc1cc(N2CCC(CCC(=O)N3CCN(c4ccccc4F)CC3)CC2)ncn1	3T3 cytotox inconclusive, HEK cytotox inconclusive, NPR1 antag 13µM, Luciferase inh inconclusive
O[C@H]1[C@H](NCc2ccc(-c3ccccc3)cc2)[C@H]2CO[C@H](O2)[C@@H]1Oc1ccccc1	3T3 cytotox 112µM, HEK cytotox 89µM
COCCN(CC1CC1)C(=O)c1ccc2nc(-c3ccc(F)cc3)cn2c1	HEK cytotox inconclusive
Cc1noc(C)c1C(=O)N1Cc2ccccc2CC2(CCN(C)C2)C1 (stereo not given)	3T3 cytotox 79.4µM, HEK cytotox 79.4µM (no result: NPR1 antag, Luciferase inh)
O=C1CCN(S(=O)(=O)c2ccccc2)CCCC(C(=O)NCCc2cccnc2)CCN1 (stereo not given)	none
O=C(NCc1cccnc1)c1cnc2c(c1)N([S+](=O)([O-])c1cccnc1)CCC2	3T3 cytotox inconclusive
O=C(C1CC1)N1CCCN(c2ccc3nnc(C4CC4)n3n2)CC1	none (no result: NPR1 antag, Luciferase inh)
CCc1ccc(N2CC(c3noc(C4(c5ccc(OC)cc5)CC4)n3)CC2=O)cc1 (stereo not given)	3T3 cytotox inconclusive, HEK cytotox 44.7µM, NPR1 antag inconclusive
O=C(Nc1ccc(F)cc1)C1CCN(c2nc3ncccc3o2)CC1	none (no result: NPR1 antag, Luciferase inh)
COCCN1C(=O)c2cccn2CC1CNC(=O)c1cc(F)ccc1F (stereo not given)	none (no result: NPR1 antag, Luciferase inh)
CN(C)c1cccc(C(=O)N2CCNc3cnc(Nc4ccc(N5CCOCC5)cc4)nc3C2)c1	HEK cytotox inconclusive
COc1ccc(F)cc1-c1cccc(C(=O)NCCNC(=O)Nc2ccccc2)c1	3T3 cytotox 35.5µM, HEK cytotox 50.1µM (no result: NPR1 antag, Luciferase inh)
CN1C[C@@H](NC(=O)c2ccccc2)C[C@H]1c1nc(-c2ccc3c(c2)OCO3)no1	3T3 cytotox inconclusive, HEK cytotox 79µM
CNC(=O)c1cccc(-c2cnc(Nc3ccncc3)c3c2CCO3)c1	3T3 cytotox inconclusive, HEK cytotox inconclusive
CC(c1cccs1)N(C)C(=O)c1cccc(Cl)c1 (stereo not given)	HEK cytotox 100µM
CCc1nccc(-c2c(-c3ccccc3)ncn2CC(O)c2ccccc2)n1 (stereo not given)	3T3 cytotox inconclusive
Cc1ccc(C(=O)N2CCN(c3nccc(Nc4ccccc4F)n3)CC2)cc1	3T3 cytotox inconclusive, HEK cytotox 45µM! (no result: NPR1 antag, Luciferase inh)
Cc1noc2c(NC3CCN(C)CC3)cc(-c3cccs3)nc12	3T3 cytotox inconclusive, HEK cytotox 79µM
c1cncc(Nc2cc3c(cn2)CN(Cc2ccsc2)CCN3)c1	3T3 cytotox inconclusive, HEK cytotox inconclusive, Luciferase inh 20µM
Cc1cccc(-c2cccc(CN3CCC(NC(=O)C(C)(C)C)CC3)c2)c1	3T3 cytotox inconclusive, HEK cytotox 45µM (no result: NPR1 antag, Luciferase inh)
CC1=C[C@@H](CN2CCC(C(N)=O)CC2)[C@H](C(C)C)C[C@H]1Cc1nnc(-c2ccccc2F)o1	3T3 cytotox inconclusive, HEK cytotox inconclusive
CC(=O)N1CCN(c2nccc(Nc3ccccc3F)n2)CC1	HEK cytotox inconclusive (no result: NPR1 antag, Luciferase inh)
CSc1ncc(CN2CCOC(Cc3cccc(C(F)(F)F)c3)C2)cn1 (stereo not given)	3T3 cytotox 28µM, HEK cytotox 22µM
COc1cc(OC)cc(C(=O)N2CC(c3noc(-c4ccccc4)n3)C2)c1	none
CN1C[C@@H](NC(=O)CC(C)(C)CC(=O)O)C[C@H]1c1nc(-c2ccc3ccccc3c2)no1	Luciferase inh inconclusive
Cc1ccc(C2=NC3(CCN(C(=O)c4ccco4)CC3)ON2)cc1	Luciferase inh 28.2µM
COc1ccc(-c2cnc3[nH]cc(CC(=O)N4CCNC(=O)C4)c3c2)cc1	3T3 cytotox inconclusive
Cc1ccc(C(=O)N2CCc3nc(-c4ccc(Cl)cc4)nc(-c4ccccc4)c3C2)cc1	3T3 cytotox inconclusive, HEK cytotox 50µM!, Luciferase inh inconclusive
CC(C)CC(=O)N[C@H](C)c1onc(-c2cccnc2)c1C(=O)O	none
COCCn1c(=O)c2c(n1Cc1ccccc1)CN(Cc1cccc(C)n1)CC2	3T3 cytotox inconclusive
COCc1cccc(-c2n[nH]c3c2CC(=O)N(CCOc2ccccc2)C3)c1	3T3 cytotox inconclusive, HEK cytotox inconclusive
CC(=O)N1CCn2c(nn(-c3ccc([N+](=O)[O-])cc3)c2=O)C1	HEK cytotox inconclusive
CNC(=O)c1cc(C)nc2onc(C3CCN(C(=O)OC)C3)c12 (stereo not given)	none (no result: NPR1 antag, Luciferase inh)
O=C(NC1CCN(c2cc(-c3ccc(Cl)cc3)[nH]n2)C1)c1ccc(Br)o1 (stereo not given)	3T3 cytotox inconclusive, HEK cytotox 35.5µM
COc1ccc(Cl)cc1-c1ccc2c(c1)C(=O)N1C[C@H](O)C[C@H]1C(=O)N2	3T3 cytotox inconclusive, HEK cytotox inconclusive
CC1=C[C@@H](CNC(=O)C(C)(C)C)[C@H](C(C)C)C[C@H]1Cc1nnc(-c2ccccc2F)o1	3T3 cytotox inconclusive, HEK cytotox 31.6µM
COCCNc1cc(-c2ccc(Cl)cc2)nc2c(C)noc12	3T3 cytotox inconclusive, HEK cytotox inconclusive
COc1cc2c(cc1OC)CN(C(=O)C[C@@H]1CCNC[C@@H]1Cc1cc(-c3ccccc3)on1)CC2	3T3 cytotox inconclusive, HEK cytotox 79.4µM
O=C(NCCCc1ccccc1F)[C@@]12CNC[C@@H]1CN(Cc1ccccc1)C2	3T3 cytotox 28µM, HEK cytotox 45µM
Fc1ccc(-c2ccc3ncc(Nc4ccc(Cl)cn4)n3n2)cc1	3T3 cytotox 100µM, HEK cytotox 100µM
COc1ccc(NC(=O)C2CCc3nnc(CN[S+](=O)([O-])c4ccccc4Cl)n32)cc1 (stereo not given)	none (no result: NPR1 antag, Luciferase inh)
COc1ccc(CN2C(=O)CO[C@H](c3ccc(NC(=O)c4ccccc4C)cc3)[C@H]2CO)cc1	none
COCCCNC(=O)c1cc(-c2cc(Cl)cc(Cl)c2)c2nncn2n1	3T3 cytotox inconclusive (no result: NPR1 antag, Luciferase inh)
CC(C)C[C@@H]1N[C@H](C(=O)NCc2ccc(C#N)cc2)Cc2c[nH]c3cccc1c23	3T3 cytotox 25.1µM, HEK cytotox 56.2µM
CNC(=O)N1CCC2(CC1)CC(N(Cc1ccc(F)cc1)C1CC1)CCO2 (stereo not given)	none
O=C(NCCN[S+](=O)([O-])c1cccc(C(F)(F)F)c1)c1ccc(-c2cncnc2)cc1	HEK cytotox 89.1µM (no result: NPR1 antag, Luciferase inh)
O=C(CC1CCCCC1)N1CCn2c(nnc2[C@@H]2C[C@@H](O)CN2Cc2ccccc2)C1	none
CCc1ccc(NC(=O)Cn2c(-c3ccc(Cl)cc3)nc(C)c(CCO)c2=O)cc1	3T3 cytotox 45µM, HEK cytotox 40µM
